Data published in PubChem BioAssay (Tox21).
Results filed as inconclusive are left out. The source made the active and inactive calls. Calls follow the shape of the dose curve; as a rule, active = well fitted curve in the direction sought with a large enough effect in the repeat runs; inconclusive = weak or mixed curves; inactive = no such curve, though single readings can be large; an effect the other way counts as inactive or inconclusive.

Experiments:
[1] = Human pregnane X receptor (PXR) small molecule agonists, qHTS cell viability counter screen (AID 1346977); also: nearly all actives have a fitted effect of over 50% in size
In short: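 PXR-Luc HepG2 cells (2,000/well, 5% charcoal-stripped FBS) preincubated 5 hr, then exposed to compounds 24 hr at 37 C. Viability read in the same wells by CellTiter-Fluor fluorescence, reagent added at 23 hr, 1 hr incubation.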

[2] = Caspase-3/7 induction in HepG2 cells by small molecules, qHTS assay (AID 1346978); also: nearly all actives have a fitted effect of over 15% in size
In short: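 Wild-type HepG2 cells (2,000/well) were settled 5 h at 37 C, 5% CO2, then exposed to compounds in DMSO for 17 h. Caspase-3/7 activity was read by luminescence 30 min after adding Caspase-Glo 3/7 reagent at room temperature.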

[3] = Caspase-3/7 induction in CHO-K1 cells by small molecules, qHTS assay (AID 1346980); also: nearly all actives have a fitted effect of over 15% in size
In short: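 Wild-type cells were seeded at 1,500 per well and settled 5 hr at 37 C, 5% CO2, then exposed to DMSO-dissolved compounds for 17 hr. Caspase-Glo 3/7 reagent was added, and luminescence was read after 30min at room temperature.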

[4] = Caspase-3/7 induction in HepG2 cells by small molecules, qHTS cell viability counter screen (AID 1346981); also: series mostly up to about 92 µM; nearly all actives have a fitted effect of over 30% in size
In short: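 Wild-type HepG2 cells, 2,000/well, settled 5 hr at 37 C, 5% CO2 before compound addition. Viability read by CellTiter-Fluor fluorescence, reagent added after 16 hr compound exposure, then 1 hr at 37C, in the same wells as the caspase read.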

[5] = target: Nuclear receptor subfamily 1 group I member 2 (Rattus norvegicus) (UniProt Q9R1A7); test: Rat pregnane X receptor (rPXR) activation by small molecules, qHTS assay (AID 1346983); details: rPXR luciferase reporter cells, One-Glo luminescence, 24 h; max activation: hits give high values; also: nearly all actives have a fitted effect of over 20% in size; also: potency is read from the fitted curve at half-maximal effect
Chain of Nuclear receptor subfamily 1 group I member 2 (Rattus norvegicus) (Q9R1A7 whole entry, looked up): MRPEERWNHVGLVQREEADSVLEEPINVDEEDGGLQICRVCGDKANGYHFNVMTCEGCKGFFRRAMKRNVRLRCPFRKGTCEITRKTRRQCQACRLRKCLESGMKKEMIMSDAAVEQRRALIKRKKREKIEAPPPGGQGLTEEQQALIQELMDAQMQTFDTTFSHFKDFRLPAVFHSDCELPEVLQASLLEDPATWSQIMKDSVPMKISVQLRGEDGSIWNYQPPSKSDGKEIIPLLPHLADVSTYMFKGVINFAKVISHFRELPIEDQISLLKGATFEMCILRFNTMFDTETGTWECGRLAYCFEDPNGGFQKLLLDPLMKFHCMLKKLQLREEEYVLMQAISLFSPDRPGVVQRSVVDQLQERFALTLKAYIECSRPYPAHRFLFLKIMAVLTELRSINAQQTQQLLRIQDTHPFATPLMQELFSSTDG
In short: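 Cell-based rPXR luciferase reporter assay, 2,000 cells per well, rested 5hr at 37 C before compound addition in DMSO, then 24 hr at 37 C. One-Glo reagent was added and luminescence read after 30 min at room temperature.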

[6] = target: Cytochrome P450 2D6 (Homo sapiens) (UniProt P10635); test: Cytochrome P450 Family 2 Subfamily D Member 6 (CYP2D6) small molecule antagonists: luciferase reporter qHTS assay (AID 1671196); also: nearly all actives have a fitted effect of over 50% in size; also: potency is read from the fitted curve at half-maximal effect
Chain of Cytochrome P450 2D6 (Homo sapiens) (P10635 whole entry, looked up): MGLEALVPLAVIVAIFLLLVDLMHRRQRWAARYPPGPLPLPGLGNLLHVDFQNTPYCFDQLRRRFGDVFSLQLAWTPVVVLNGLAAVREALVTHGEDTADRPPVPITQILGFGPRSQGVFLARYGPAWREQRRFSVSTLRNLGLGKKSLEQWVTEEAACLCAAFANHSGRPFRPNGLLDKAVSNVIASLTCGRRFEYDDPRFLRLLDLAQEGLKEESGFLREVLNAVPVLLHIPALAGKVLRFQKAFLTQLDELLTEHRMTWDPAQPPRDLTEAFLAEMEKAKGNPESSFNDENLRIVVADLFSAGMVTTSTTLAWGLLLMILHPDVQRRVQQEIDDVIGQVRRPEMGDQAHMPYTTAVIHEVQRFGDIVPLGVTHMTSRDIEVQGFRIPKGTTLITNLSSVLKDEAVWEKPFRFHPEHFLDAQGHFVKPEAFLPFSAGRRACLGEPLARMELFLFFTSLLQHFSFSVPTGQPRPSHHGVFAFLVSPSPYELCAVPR
In short: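 Cell-free P450-Glo system: CYP2D6 with proluciferin substrate was pre-incubated with compound for 10 min, then reacted with NADPH regeneration for 1 h at room temperature. Luciferin product was detected after 20 min, and data were reported as relative luminescence units.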

[7] = target: Nuclear receptor subfamily 1 group I member 2 (Homo sapiens) (UniProt O75469); test: Human pregnane X receptor (PXR) small molecule agonists, qHTS assay (AID 1346982); also: nearly all actives have a fitted effect of over 35% in size; also: potency is read from the fitted curve at half-maximal effect
Chain of Nuclear receptor subfamily 1 group I member 2 (Homo sapiens) (O75469 whole entry, looked up): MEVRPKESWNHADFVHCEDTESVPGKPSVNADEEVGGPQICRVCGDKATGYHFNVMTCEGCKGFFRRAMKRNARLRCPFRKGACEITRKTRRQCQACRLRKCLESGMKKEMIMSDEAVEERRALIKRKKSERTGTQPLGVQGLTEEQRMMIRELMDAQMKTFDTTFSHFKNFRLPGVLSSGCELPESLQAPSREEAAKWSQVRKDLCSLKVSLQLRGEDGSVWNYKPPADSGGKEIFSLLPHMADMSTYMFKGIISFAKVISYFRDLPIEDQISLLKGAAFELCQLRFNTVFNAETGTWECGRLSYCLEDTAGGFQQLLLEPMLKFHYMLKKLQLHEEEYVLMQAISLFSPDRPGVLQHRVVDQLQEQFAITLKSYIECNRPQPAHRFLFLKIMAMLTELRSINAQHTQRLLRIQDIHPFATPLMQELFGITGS
In short: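 PXR-Luc HepG2 reporter cells (CYP3A4-driven luciferase) in 5% charcoal-stripped FBS medium, plated 5 h before compound addition, then treated 24 h at 37C. Luciferase read by ONE-Glo luminescence after 30 min at room temperature.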

[8] = target: Nuclear receptor subfamily 1 group I member 2 (Homo sapiens) (UniProt O75469); test: Human pregnane X receptor (PXR) activation by small molecules, qHTS assay (AID 1346985); also: nearly all actives have a fitted effect of over 40% in size; also: potency is read from the fitted curve at half-maximal effect
In short: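 DPX-2 cells (HepG2 co-transfected with a PXR response element and a CYP3A4-promoter luciferase construct) were seeded at 2,000 per well, rested 5 hr at 37C, then exposed to DMSO-dissolved compounds for 24 hr. Activation was read as luciferase luminescence.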

[9] = Caspase-3/7 induction in CHO-K1 cells by small molecules, qHTS cell viability counter screen (AID 1346979); also: nearly all actives have a fitted effect of over 35% in size; also: potency is read from the fitted curve at half-maximal effect
In short: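 Wild-type CHO-K1 cells (1,500/well) treated with compound after 5 h plating; after 16 h at 37C, viability read as CellTiter-Fluor fluorescence following 1 h reagent incubation, in the same wells as the caspase read.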

[10] = target: Nuclear receptor subfamily 1 group I member 2 (Homo sapiens) (UniProt O75469); test: CYP3A4 induction through human pregnane X receptor (PXR) by small molecules, qHTS assay (AID 1346984); also: nearly all actives have a fitted effect of over 40% in size
In short: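 DPX-2 HepG2 cells carrying a PXR response element and CYP3A4-promoter luciferase construct, treated with compounds 24 hr at 37C. Then P450-Glo CYP3A4 Luciferin-IPA substrate (3uM final) for 3 hr at 37C, One-Glo added, luminescence read.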
% is scaled to controls: 0 for no effect and ±100 for the full control effect.

CC(C(=O)O)c1cccc(Oc2ccccc2)c1 (stereo unspecified)
inactive: Potency [1] | outcome [2] | outcome [3] | Potency [4] | max activation [5] -0.273% | Potency [6]

CCC1C(=O)OCC1Cc1cncn1C (stereo unspecified)
inactive: Potency [1] | outcome [2] | outcome [3] | Potency [4] | Potency [7] | max activation [5] -2.44% | Potency [8] | Potency [6]

O=C(c1ccccc1O)c1ccccc1O
inactive: Potency [1] | outcome [2] | outcome [3] | Potency [4]
active: Potency [7] 60.5 µM | Potency [6] 24.9 µM

C[N+](C)(C)CCCCCCCCCC[N+](C)(C)C
inactive: Potency [1] | Potency [9] | outcome [3] | Potency [4] | Potency [7] | max activation [5] -3.83% | Potency [8] | Potency [6]

CCC(C)(CCCC(C)C)OC(C)=O (stereo unspecified)
inactive: outcome [2] | Potency [9] | outcome [3] | Potency [4] | Potency [7] | Potency [6]

c1coc(CNc2ncnc3nc[nH]c23)c1
inactive: outcome [2] | Potency [9] | outcome [3] | Potency [4]

O=C1c2ccccc2C(=O)c2cc(O)ccc21
active: Potency [7] 17.2 µM
inactive: outcome [2] | Potency [9] | outcome [3]

CC(C#N)(CCC(=O)O)N=NC(C)(C#N)CCC(=O)O (stereo unspecified)
inactive: Potency [1] | outcome [2] | Potency [9] | outcome [3] | Potency [4] | Potency [6]

COCCOC[C@H](CC1(C(=O)NC2CCC(C(=O)O)CC2)CCCC1)C(=O)Oc1ccc2c(c1)CCC2 (stereo partly specified)
inactive: Potency [1] | outcome [2] | outcome [3] | Potency [7] | Potency [6]
active: Potency [9] 54.5 µM

COc1cc2c(cc1OC)-c1cc3ccc(OC)c(OC)c3c[n+]1CC2
active: Potency [6] 9.02 µM
inactive: outcome [2] | outcome [3] | Potency [7]

CCCC[N+](C)(CCCC)CCCC
active: Potency [6] 2.77 µM
inactive: Potency [1] | outcome [2] | Potency [9] | outcome [3] | Potency [4]

[K+]
inactive: outcome [2] | Potency [9] | outcome [3] | Potency [4] | Potency [6]
active: Potency [7] 27.3 µM

FB(F)F
inactive: Potency [1] | outcome [2] | Potency [9] | outcome [3] | Potency [7] | Potency [6]

CC[N+](CC)(CC(=O)Nc1c(C)cccc1C)Cc1ccccc1 (tested in a mixture with another compound)
active: Potency [6] 0.0262 µM
inactive: Potency [1] | outcome [2] | Potency [9] | outcome [3] | Potency [4]

c1ccc2sc(SN3CCOCC3)nc2c1
active: Potency [5] 28.2 µM | Potency [8] 10 µM
inactive: Potency [1] | outcome [2] | Potency [9] | outcome [3] | Potency [4]

Cc1onc(-c2c(Cl)cccc2Cl)c1C(=O)Cl
inactive: Potency [1] | outcome [2] | outcome [3] | Potency [7] | Potency [6]

Nc1ccn([C@@H]2O[C@H](CO)[C@@H](O)C2(F)F)c(=O)n1
inactive: Potency [1] | outcome [2] | outcome [3] | Potency [4] | max activation [5] -12% | Potency [8] | Potency [6]

O=C(O)c1cn(C2CC2)c2cc(N3CCNCC3)c(F)cc2c1=O
inactive: Potency [1] | Potency [9] | outcome [3] | Potency [4] | max activation [5] -1.42%

Cc1ncc([C@@H](CCCCCCc2ccc3c(n2)NCCC3)CC(=O)O)cn1
inactive: Potency [1] | outcome [2] | outcome [3] | Potency [7] | Potency [6]
active: Potency [9] 38.6 µM

CCN1C=CN(C)C1C (stereo unspecified)
inactive: Potency [1] | outcome [2] | outcome [3] | Potency [4] | Potency [7] | Potency [6]

CN1CCN(c2cc3c(nn2)Oc2ccccc2N3C)CC1
inactive: activity change, negative = cytotoxicity [1] 8.08% [at 19 µM] | caspase activation [2] -12.1% [at 19 µM] | activity change, negative = cytotoxicity [9] 3.04% [at 19 µM] | caspase-3/7 activation [3] -3.65% [at 19 µM] | activity change, negative = cytotoxicity [4] -0.441% [at 19 µM] | max activation [5] 8.97% | Potency [8]

CCOc1ccc2nc(S(N)(=O)=O)sc2c1
inactive: Potency [1] | outcome [2] | Potency [9] | Potency [4] | Potency [6]

CCOC(=O)COC(=O)c1ccccc1C(=O)OCC
inactive: Potency [1] | outcome [2] | outcome [3] | Potency [4] | Potency [7] | Potency [6]

CCOC(=O)c1cnc2c(cnn2CC)c1NN=C(C)C
inactive: Potency [1] | outcome [2] | Potency [9] | outcome [3] | Potency [4]
active: Potency [8] 8.91 µM

CCCc1ncc(C[n+]2ccccc2C)c(N)n1
inactive: Potency [1] | outcome [2] | Potency [9] | outcome [3] | Potency [4] | max activation [5] -3.34% | Potency [6]

CC/C=C\CCOC(C)OCC (stereo unspecified)
inactive: Potency [1] | outcome [2] | Potency [9] | outcome [3] | Potency [7] | Potency [6]

O=[N+]([O-])c1ccc(/C=N\O)o1
inactive: Potency [1] | outcome [2] | outcome [3] | Potency [4] | max activation [5] -2.63% | Potency [10] | Potency [8] | Potency [6]

CCOC(=O)COc1cc(-n2ncc(C(F)(F)F)c(C)c2=O)c(F)cc1Cl
active: Potency [6] 63.3 µM
inactive: Potency [1] | outcome [2] | Potency [9] | outcome [3] | Potency [4]

NC(=O)N1c2ccccc2CC(=O)c2ccccc21
inactive: Potency [1] | outcome [2] | outcome [3] | Potency [4] | max activation [5] -3.02%

NCCCC[C@H](N[C@@H](CCc1ccccc1)C(=O)O)C(=O)N1CCC[C@H]1C(=O)O
inactive: Potency [1] | outcome [2] | Potency [9] | outcome [3] | Potency [4] | max activation [5] -3.44% | Potency [6]
